For eight molecules, Potency, activity change, negative = inhibition and activity change, negative = cytotoxicity results are on record in PubChem BioAssay (NCATS).

One test has as its system Es-2. The test can be described thus: Primary qHTS to identify gynecologic anti-cancer compounds using libraries of approved drugs and bioactive compounds (AID 1345084). Also: nearly all actives have a fitted effect of over 55% in size. Conditions: Gynecologic cancer cell panel viability, ATPlite luminescence, 48 h; series mostly up to 57.5 µM. The essentials:
(§1)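 Five-concentration response, 48 h; readout is ATP-driven luciferase luminescence.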

For the next test, the system named is HeLa. The description is as above. The note with it: Gynecologic cancer cell panel viability, ATPlite luminescence, 48 h; series mostly up to 57.5 µM. A digest of the protocol: as §1
Another test has as its system Hek293T. The test is described as above. Conditions: Gynecologic cancer cell panel viability, ATPlite luminescence, 48 h, control line for the selectivity index; series mostly up to 57.5 µM. A digest of the protocol: as §1
In the next test the test system is PA-1. Described as above. The note with it: Gynecologic cancer cell panel viability, ATPlite luminescence, 48 h; series mostly up to 57.5 µM. The essentials:
as §1

Another test concerns Tov-21-G. Described as above. Conditions: Gynecologic cancer cell panel viability, ATPlite luminescence, 48 h; series mostly up to 57.5 µM. The essentials:
as §1

For a further test, the system named is Tov112D. The description is as above. The note with it: Gynecologic cancer cell panel viability, ATPlite luminescence, 48 h; series mostly up to 57.5 µM. A digest of the protocol: as §1
For a further test, the system named is CASKI. The description is as above. Conditions: Gynecologic cancer cell panel viability, ATPlite luminescence, 48 h; series mostly up to 57.5 µM. The essentials:
as §1

The next test relates to JEG-3. The description is as above. Conditions: Gynecologic cancer cell panel viability, ATPlite luminescence, 48 h; series mostly up to 57.5 µM. A digest of the protocol: as §1
A further test has as its system OV90. Described as above. The note with it: Gynecologic cancer cell panel viability, ATPlite luminescence, 48 h; series mostly up to 57.5 µM. The essentials: as §1
A further test has as its system SKOV3. The description is as above. Conditions: Gynecologic cancer cell panel viability, ATPlite luminescence, 48 h; series mostly up to 57.5 µM. A digest of the protocol:
as §1

A short description of test [1]: qHTS assay to identify inhibitors of the type 1 interferon - major histocompatibility complex class I in skeletal muscle: Counter screen cell viability and HiBit confirmation (AID 1347412). Also: nearly all actives have a fitted effect of over 60% in size. Conditions: iHSKM muscle cells + IFN-b, HiBiT or CellTiter-Glo, 24 h. A digest of the protocol:
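HLA-B*08:01–HiBiT knock-in immortalized human myoblasts (C25cl48) stimulated with 4.0 ng/ml human IFN-beta and dosed with compound in a 12-point 1:3 titration (top final 46 uM). After 24 hrs at 37 C, HiBiT lytic luminescence or CellTiter Glo ATP read out.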

Results filed as inconclusive are left out. Unmarked numbers belong to inactive results. Calls of active or inactive are those of the source. Calls follow the shape of the dose curve; as a rule, active = well fitted curve in the direction sought with a large enough effect; inconclusive = small, poorly fitted or top-dose-only effect, or another doubt; inactive = no such curve, though single readings can be large; an effect the other way counts as inactive or inconclusive.
% is scaled to controls: 0 for no effect and ±100 for the full control effect; potency is read from the fitted curve at half-maximal effect.

In the case of `C=C1C(OC(C)=O)CCC2(C)CC3(OC)OC(=O)C(C)=C3CC12` (configuration not stated), the Potency entry in the test on Es-2, in the test with HeLa, with Hek293T, with PA-1, in the test on Tov-21-G and in the test on Tov112D was “inactive” throughout.
On to `NCCCNc1ccc(Nc2nccc(Nc3cc(C4CC4)[nH]n3)n2)cc1`, for which the Potency in the test with CASKI is 3.98 µM (active); in the test on Es-2 it was 2.24 µM (active); with HeLa, 4.47 µM (active); with Hek293T, 1.41 µM (active); in the test with OV90 it was 8.91 µM (active); with PA-1 it was 1.12 µM (active). Further, the Potency in the test on SKOV3 was 7.08 µM (active); in the test on Tov-21-G, 3.98 µM (active); in the test on Tov112D, 2.82 µM (active). Moreover, the Potency entry in the test with JEG-3 was “inactive”.
For `CO[C@H]1/C=C/[C@@](C)(O)/C=C/C(=O)O[C@H](C)[C@@H](C)CC/C=C/1C`, the Potency in the test with CASKI is 11.2 µM (active); in the test on SKOV3, 12.6 µM (active); with Tov-21-G it was 10 µM (active).
For `C#CC[C@H](c1nc2cc(Cl)ccc2c(=O)n1Nc1ccccc1)N(CCCN)C(=O)c1cccc(Cl)c1F`, the Potency in the test with Es-2 was 7.94 µM (active); with HeLa it was 3.16 µM (active); in the test with Hek293T, 14.1 µM (active); in the test with Tov112D it was 0.355 µM (active). In the test with OV90, the Potency entry is “inactive”.
Consider `C=C1C(=O)O[C@@H]2[C@H]1CCC(C)=C1CCC(=O)O[C@]12C`, for which the Potency result with CASKI, with HeLa and in the test on Tov112D was “inactive” in each case.
For the molecule `O=C(O)[C@@H]1C[C@H]2C[C@@H](CCc3nn[nH]n3)CC[C@H]2CN1`, the Potency result in the test on CASKI, with Es-2, with HeLa, in the test on Hek293T, in the test on JEG-3 and in the test with OV90 was “inactive” throughout. The Potency result with PA-1, in the test with Tov-21-G and in the test on Tov112D was “inactive” throughout.
As for `CS(=O)(=O)N1CCC(NC(=O)c2[nH]ncc2NC(=O)c2c(Cl)cccc2Cl)CC1`, the Potency was 7.94 µM (active) with CASKI; 4.47 µM (active) in the test with Es-2; 10 µM (active) with HeLa; 5.01 µM (active) in the test on Hek293T; 3.98 µM (active) with PA-1; 8.91 µM (active) in the test with Tov112D. The Potency in [1] (HiBiT) is 1.98 µM (active). Besides, the Potency result in the test on JEG-3 is “inactive”. In addition, the activity change, negative = inhibition in [1] (Viability, at 45.9 µM (top of the series)) was 12.3%.
For the molecule `O=S(=O)(Nc1ccccn1)c1ccc(N=Cc2c(O)[nH]c3ccc4ncsc4c23)cc1`, the activity change, negative = cytotoxicity was 20.8% [at 11.6 µM] with CASKI; -0.0602% [at 11.6 µM] with Es-2; 20.8% [at 11.6 µM] in the test on Hek293T; 3.65% [at 11.6 µM] with JEG-3; -9.17% [at 11.6 µM] with OV90; -2.66% [at 11.6 µM] in the test with PA-1. Further, in the test on Tov-21-G, the activity change, negative = cytotoxicity is 18.8% [at 11.6 µM].
